Results filed as inconclusive are left out. Active and inactive are the calls of the source. Unless noted, the call rests on the fitted dose curve.
How the values were obtained:
[1] = Nuclear factor erythroid 2-related factor 2/antioxidant responsive element (Nrf2/ARE) small molecule agonists: qHTS cell viability counter screen in human keratinocytes (AID 1919968; active means well fitted curve in the direction sought with a large enough effect in the repeat runs; an effect the other way counts as inactive or inconclusive; further: nearly all actives have a fitted effect of over 55% in size)
Procedure, shortened: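 HaCaT ARE reporter line, 1,500 cells/well; 5 h settle, 37 C/5% CO2; cpd in DMSO pinned; 23 h exposure; CellTiter-Fluor, 1 h; fluorescence.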

[2] = biological target: Gonadotropin-releasing hormone receptor (Homo sapiens) (UniProt P30968); experiment: Human gonadotropin-releasing hormone receptor (GnRHR) small molecule agonists, calcium flux assay in GnRHR-HEK293 cells (AID 1920063); further: nearly all actives have a fitted effect of over 35% in size
Procedure, shortened: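 GnRHR-HEK293, 1500 cells/well, 18 h 37 C/5% CO2; Ca dye 1 h 37 C; cpd pinned (DMSO), agonist mode; kinetic FL 480/540, 3 min, 1 s reads; 15 conc, n=3.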

[3] = biological target: KiSS-1 receptor (Homo sapiens) (UniProt Q969F8); experiment: Human kisspeptin (KISS1R) small molecule agonists, calcium flux assay in KISS1R-HEK293 cells (AID 1920064; active means well fitted curve in the direction sought with a large enough effect in the repeat runs; an effect the other way counts as inactive or inconclusive)
Procedure, shortened: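 Stable human KISS1R HEK293 line; 18 h plating, 37 C/5% CO2; calcium dye 1 h 37 C; compound pin transfer; kinetic fluorescence Ex/Em 480/540, 3 min.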

[4] = G protein-coupled receptor (GPCR) small molecule agonists, calcium flux assay: HEK293 wild type cell line counter screen (AID 1920065)
Procedure, shortened: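 Kinetic fluorescence at Ex/Em 480/540, recorded every second over 3 min, served as the read-out after compound addition. Each compound was tested at 15 concentrations in triplicate on cells pre-loaded with calcium dye for 1 h.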

[5] = p53 small molecule agonists, cell-based qHTS assay with human liver microsomes (AID 1963577);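 further: p53 response element beta-lactamase reporter cells with liver microsomes plus NADPH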
Procedure, shortened: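 Metabolically competent format: test substances, human liver microsomes and NADPH (both 0.5 mg/mL final) incubated with p53RE-bla cells 16 h at 37 C. Beta-lactamase reporter signal then quantified by fluorescence.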

[6] = p53 small molecule agonists, cell-based qHTS assay with rat liver microsomes (AID 1963578)
Procedure, shortened: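 Each plate received p53RE-bla cells, then compound, then rat liver microsomes and NADPH (both 0.5 mg/mL final). Plates were held 16 h at 37 C, and beta-lactamase activity was detected with LiveBLAzer over 2 h.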

[7] = p53 small molecule agonists, cell-based qHTS assay with human liver microsomes: qHTS cell viability counter screen (AID 1963579); further: nearly all actives have a fitted effect of over 45% in size
Procedure, shortened: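 Tox21 library compounds, delivered from DMSO stocks, were tested on p53RE-bla cells together with 0.5 mg/mL human liver microsomes and 0.5 mg/mL NADPH (final) over 16 h at 37 C; CellTiter-Glo luminescence served as the cytotoxicity measure.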

[8] = p53 small molecule agonists, cell-based qHTS assay with rat liver microsomes: qHTS cell viability counter screen (AID 1963580); further: nearly all actives have a fitted effect of over 45% in size
Procedure, shortened: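 Viability is assessed in parallel with the p53 reporter read: HCT-116 p53RE-bla cells receive compounds plus rat microsomes and NADPH (0.5 mg/mL final apiece), incubate 16 h at 37 C, and then CellTiter-Glo luminescence is recorded.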

[9] = p53 small molecule agonists, cell-based qHTS assay: qHTS cell viability counter screen (AID 1963581); further: nearly all actives have a fitted effect of over 45% in size
Procedure, shortened: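 HCT-116 p53RE-bla cells, 4,000/well, plated 5 h before compound pin transfer; 16 h at 37 C; bla substrate 2 h RT; then CellTiter-Glo, 30 min RT, luminescence.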

[10] = p53 small molecule agonists, cell-based qHTS assay (AID 1963582; active means well fitted activation curve with a large enough effect in the signal ratio in the repeat runs, not every such curve was filed as active; the % refers to the signal ratio)
Procedure, shortened: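 Reporter line: p53RE-bla. Pre-incubation 5 h, 37 C, 5% CO2; compound (DMSO, pin tool) 16 h, 37 C; B/G FRET substrate 2 h RT; fluorescence intensity read.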

[11] = biological target: 5-hydroxytryptamine receptor 2A (Homo sapiens) (UniProt P28223); experiment: 5-hydroxytryptamine receptor 2A (HTR2A) small molecule agonists, cell-based qHTS assay (AID 1963587); further: nearly all actives have a fitted effect of over 30% in size
Procedure, shortened: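 CHO cells stably expressing human HTR2A, plated 18 h, loaded with calcium dye 1 h at 37 C. Agonist mode: compounds added and intracellular calcium fluorescence recorded kinetically for 2 min at 1 sec intervals.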

[12] = biological target: Muscarinic acetylcholine receptor M1 (Homo sapiens) (UniProt P11229); experiment: Cholinergic receptor muscarinic 1 (CHRM1) small molecule antagonists, cell-based qHTS assay (AID 1963588); further: nearly all actives have a fitted effect of over 40% in size
Procedure, shortened: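 CHRM1-CHO calcium-flux assay, antagonist mode. Cells were seeded 18 h, dye-loaded 1 h at 37 C and given compound for 5 min at RT, then acetylcholine was added at 50nM. FDSS fluorescence was read 3 min; 15 concentrations, three runs.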

[13] = biological target: Muscarinic acetylcholine receptor M1 (Homo sapiens) (UniProt P11229); experiment: Cholinergic receptor muscarinic 1 (CHRM1) small molecule agonists, cell-based qHTS assay (AID 1963589); further: nearly all actives have a fitted effect of over 35% in size
Procedure, shortened: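 Human M1 in stable CHO line; 18 h plating, 1 h dye load 37 C; cpd added (agonist mode); Ca2+ fluorescence kinetic read, 1 s intervals; 15 conc, 3 runs.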

[14] = cAMP Responsive Elements (CRE) small molecule agonists, cell-based qHTS assay (AID 1963590)
Procedure, shortened: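 HEK 293T CRE-bla, 2,000 cells/well, 18 h preincubation 37 C/5% CO2; cpds (DMSO) pinned, 3 h; LiveBLAzer B/G FRET substrate, 2 h RT.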

[15] = biological target: Beta-2 adrenergic receptor (Homo sapiens) (UniProt P07550); experiment: Adrenergic beta2 receptor (ADRB2) small molecule antagonists, cell-based qHTS assay (AID 1963592); further: series mostly up to about 92 µM; nearly all actives have a fitted effect of over 50% in size
Procedure, shortened: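 Cells (CHO, stable ADRB2 overexpression) incubated 18-20hr at 37C; compounds added from DMSO; agonist mix (1nM isoproterenol, 100uM IBMX, 25uM Ro-20-1724) added; 0.5hr RT; d2-cAMP and anti-cAMP-cryptate added; 1hr RT; 665/615 nm read.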

[16] = biological target: D(2) dopamine receptor (Homo sapiens) (UniProt P14416); experiment: Dopamine D2 receptor (DRD2) small molecule agonists, cell-based qHTS assay (AID 1963594); further: nearly all actives have a fitted effect of over 35% in size
Procedure, shortened: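 HEK293 cells stably expressing human DRD2, pre-treated with PDE inhibitor Ro20-1724 (0.1 mM final) and compound 10 min at room temperature, then stimulated with NKH477 (200nM […]) for 30 min. cAMP read by HTRF (665/620 nm).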

[17] = biological target: D(2) dopamine receptor (Homo sapiens) (UniProt P14416); experiment: Dopamine D2 receptor (DRD2) small molecule antagonists, cell-based qHTS assay (AID 1963595; active means well fitted inhibition curve with a large enough effect in the signal ratio in the repeat runs, with a control signal flat; the % refers to the signal ratio)
Procedure, shortened: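 In this cell-based antagonist screen, compounds act for 10 min at room temperature before a 30 min challenge with 12 nM quinpirole and 200 nM NKH477. cAMP is quantified by HTRF competition in DRD2-HEK293 cells containing 0.1 mM Ro20-1724.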

[18] = biological target: 5-hydroxytryptamine receptor 2A (Homo sapiens) (UniProt P28223); experiment: 5-hydroxytryptamine receptor 2A (HTR2A) small molecule antagonists, cell-based qHTS assay (AID 1963586); further: nearly all actives have a fitted effect of over 45% in size
Procedure, shortened: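 Antagonist-mode intracellular calcium assay: DOI (4 nM) added after 5 min compound pre-incubation at room temperature to dye-loaded HTR2A-CHO cells. Fluorescence followed for 3 min, sampled every second.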

[19] = biological target: Beta-2 adrenergic receptor (Homo sapiens) (UniProt P07550); experiment: Adrenergic beta2 receptor (ADRB2) small molecule agonists, cell-based qHTS assay (AID 1963593);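 further: CHO cells stably overexpressing human ADRB2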
Procedure, shortened: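 CHO cells stably over-expressing ADRB2 were plated overnight at 37C, then dosed with compounds plus a stimulation mix containing 100uM IBMX and 25uM Ro-20-1724 for 0.5hr at room temperature. cAMP was measured by HTRF competition, 1hr.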

[20] = cAMP Responsive Elements (CRE) small molecule antagonists, cell-based qHTS assay (AID 1963591; active means well fitted inhibition curve with a large enough effect in the signal ratio in the repeat runs, not every such curve was filed as active; the % refers to the signal ratio)
Procedure, shortened: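 Beta-lactamase reporter read by FRET substrate (LiveBLAzer B/G) after 2 h at room temperature. CRE-bla HEK293T cells had received compound plus 0.25 uM (final) NKH477 for 3 h at 37 °C.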

Measured: Potency

Gonadotropin-releasing hormone receptor (Homo sapiens), sequence (P30968 whole entry, looked up): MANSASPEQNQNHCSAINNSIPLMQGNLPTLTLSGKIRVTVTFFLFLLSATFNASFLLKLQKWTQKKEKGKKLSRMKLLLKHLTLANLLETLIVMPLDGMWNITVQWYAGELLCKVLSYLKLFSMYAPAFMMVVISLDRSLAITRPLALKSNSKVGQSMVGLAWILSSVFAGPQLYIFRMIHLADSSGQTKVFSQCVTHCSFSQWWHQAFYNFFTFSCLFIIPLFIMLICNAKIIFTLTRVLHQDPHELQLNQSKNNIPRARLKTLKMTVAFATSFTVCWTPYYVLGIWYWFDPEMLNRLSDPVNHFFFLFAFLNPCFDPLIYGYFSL
Beta-2 adrenergic receptor (Homo sapiens), sequence (P07550 whole entry, looked up): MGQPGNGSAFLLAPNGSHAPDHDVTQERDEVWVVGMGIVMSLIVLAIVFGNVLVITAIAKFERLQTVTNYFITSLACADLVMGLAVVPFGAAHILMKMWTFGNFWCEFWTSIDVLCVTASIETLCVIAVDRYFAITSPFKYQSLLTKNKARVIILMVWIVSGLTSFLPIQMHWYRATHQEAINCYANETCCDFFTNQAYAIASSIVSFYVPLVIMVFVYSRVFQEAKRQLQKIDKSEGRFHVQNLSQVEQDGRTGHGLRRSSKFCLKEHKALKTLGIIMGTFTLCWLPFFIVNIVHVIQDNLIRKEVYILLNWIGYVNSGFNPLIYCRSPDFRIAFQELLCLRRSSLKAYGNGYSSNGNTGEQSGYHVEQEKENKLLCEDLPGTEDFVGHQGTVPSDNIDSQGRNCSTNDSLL
KiSS-1 receptor (Homo sapiens), sequence (Q969F8 whole entry, looked up): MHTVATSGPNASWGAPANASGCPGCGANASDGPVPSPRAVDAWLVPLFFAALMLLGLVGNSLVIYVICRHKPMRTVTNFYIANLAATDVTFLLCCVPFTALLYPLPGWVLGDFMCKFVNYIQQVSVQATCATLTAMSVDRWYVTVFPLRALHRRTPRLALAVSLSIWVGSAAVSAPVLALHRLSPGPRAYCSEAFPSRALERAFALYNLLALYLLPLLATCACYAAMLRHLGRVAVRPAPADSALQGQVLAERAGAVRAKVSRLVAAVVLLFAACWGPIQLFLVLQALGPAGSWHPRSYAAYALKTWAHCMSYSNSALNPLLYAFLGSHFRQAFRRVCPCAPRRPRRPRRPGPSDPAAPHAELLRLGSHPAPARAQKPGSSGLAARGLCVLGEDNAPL
D(2) dopamine receptor (Homo sapiens), sequence (P14416 whole entry, looked up): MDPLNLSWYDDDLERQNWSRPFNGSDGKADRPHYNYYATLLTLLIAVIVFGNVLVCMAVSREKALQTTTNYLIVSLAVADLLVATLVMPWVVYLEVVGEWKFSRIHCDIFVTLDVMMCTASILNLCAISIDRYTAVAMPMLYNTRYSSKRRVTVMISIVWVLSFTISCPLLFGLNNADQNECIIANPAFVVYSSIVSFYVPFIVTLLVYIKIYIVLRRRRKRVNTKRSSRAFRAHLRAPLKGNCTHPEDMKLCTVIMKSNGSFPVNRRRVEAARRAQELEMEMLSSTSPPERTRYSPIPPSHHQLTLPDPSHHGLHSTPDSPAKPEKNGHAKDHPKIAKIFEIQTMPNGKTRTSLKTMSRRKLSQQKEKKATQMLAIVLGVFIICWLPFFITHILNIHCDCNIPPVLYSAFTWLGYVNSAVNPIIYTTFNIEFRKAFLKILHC
5-hydroxytryptamine receptor 2A (Homo sapiens), sequence (P28223 whole entry, looked up): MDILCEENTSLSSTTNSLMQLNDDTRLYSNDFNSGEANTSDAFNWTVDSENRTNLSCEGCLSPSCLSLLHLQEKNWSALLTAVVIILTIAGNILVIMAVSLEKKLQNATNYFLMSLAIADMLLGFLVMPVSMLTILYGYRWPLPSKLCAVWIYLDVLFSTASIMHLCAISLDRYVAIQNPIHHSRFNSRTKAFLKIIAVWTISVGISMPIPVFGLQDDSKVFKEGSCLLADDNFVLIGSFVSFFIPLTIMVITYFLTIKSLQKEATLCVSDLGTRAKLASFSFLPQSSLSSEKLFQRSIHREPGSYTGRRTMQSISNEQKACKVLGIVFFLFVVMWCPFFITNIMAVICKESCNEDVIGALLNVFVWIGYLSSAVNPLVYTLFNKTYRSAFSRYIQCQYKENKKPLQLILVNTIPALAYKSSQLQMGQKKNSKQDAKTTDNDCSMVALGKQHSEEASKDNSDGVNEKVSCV
Muscarinic acetylcholine receptor M1 (Homo sapiens), sequence (P11229 whole entry, looked up): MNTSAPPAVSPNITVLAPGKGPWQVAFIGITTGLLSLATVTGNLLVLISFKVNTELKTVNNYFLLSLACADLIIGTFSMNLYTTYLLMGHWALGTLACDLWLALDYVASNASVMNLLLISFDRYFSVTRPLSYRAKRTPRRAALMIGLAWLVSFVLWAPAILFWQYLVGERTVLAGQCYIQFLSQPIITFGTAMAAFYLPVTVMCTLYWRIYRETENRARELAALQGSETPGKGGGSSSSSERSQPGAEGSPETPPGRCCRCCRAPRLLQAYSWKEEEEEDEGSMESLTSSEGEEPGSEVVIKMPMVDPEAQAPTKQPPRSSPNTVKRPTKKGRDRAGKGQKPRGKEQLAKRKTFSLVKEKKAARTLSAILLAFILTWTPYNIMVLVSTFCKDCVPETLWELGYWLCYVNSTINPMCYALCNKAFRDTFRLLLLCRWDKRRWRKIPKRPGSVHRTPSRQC

O=C(Oc1ccccc1)Oc1ccccc1
inactive: [1] | [2] | [3] | [4] | [5] | [6] | [7] | [8] | [9] | [10] | [11] | [12] | [13] | [14] | [15] | [16] | [17]

CC(C)COC(=O)/C=C/c1ccccc1
inactive: [1] | [2] | [3] | [4] | [5] | [6] | [7] | [8] | [9] | [10] | [18] | [11] | [12] | [14] | [15] | [19] | [16] | [17]

CC(=O)c1ccc(OCC(=O)N2CCCCC2)cc1
inactive: [1] | [2] | [3] | [4] | [5] | [6] | [7] | [8] | [9] | [10] | [18] | [11] | [12] | [13] | [14] | [15] | [16] | [17]

CC(C)=CCCC(C)CCOC=O (stereo unspecified)
inactive: [1] | [2] | [3] | [4] | [5] | [6] | [7] | [8] | [9] | [10] | [11] | [12] | [13] | [14] | [20] | [15] | [19] | [16] | [17]

O=C(CS(=O)Cc1ccco1)NC/C=C\COc1cc(CN2CCCCC2)ccn1 (stereo unspecified)
inactive: [1] | [2] | [3] | [4] | [5] | [6] | [7] | [8] | [9] | [10] | [18] | [11] | [13] | [14] | [20] | [15] | [19] | [16] | [17]

Cc1ccc2c(Br)cc(Br)c(O)c2n1
inactive: [1] | [2] | [3] | [4] | [5] | [6] | [7] | [8] | [9] | [10] | [18] | [11] | [13] | [14] | [15] | [16] | [17]

CCN(CC)c1ccc(N=Nc2ccccc2)cc1
inactive: [1] | [2] | [3] | [4] | [5] | [6] | [7] | [8] | [9] | [10] | [18] | [11] | [12] | [13] | [20] | [19] | [16] | [17]
